p53ts 39C kill – p53ts cell cytotoxicity, nonpermissive temperature. H1299-p53A138V viability at 39C, ATP luminescence, 24 h. Potency, µM (top dose mostly 46.1 µM), without a hit: top-dose activity change, negative = cell killing, hits mostly cytotoxic. hit rate 1.5% among 130,000. AID 902; further: potency means the concentration at half of the fitted maximal effect; on the % scale 0 is the no-effect control and ±100 the full control effect; nearly all actives have a fitted effect of over 55% in size
Luciferase inh – inhibitors of firefly luciferase; P08659; purified firefly luciferase, luminescence, 8 min; Potency, µM (doses to about 57.1 µM), without a hit: at the highest dose activity change, negative = inhibition, actives largely listed as inhibitors; hit rate 2.2% among 72,000; AID 411; further: potency means the concentration at half of the fitted maximal effect; on the % scale 0 is the no-effect control and ±100 the full control effect; nearly all actives have a fitted effect of over 40% in size
Target sequence (P08659 whole entry, looked up): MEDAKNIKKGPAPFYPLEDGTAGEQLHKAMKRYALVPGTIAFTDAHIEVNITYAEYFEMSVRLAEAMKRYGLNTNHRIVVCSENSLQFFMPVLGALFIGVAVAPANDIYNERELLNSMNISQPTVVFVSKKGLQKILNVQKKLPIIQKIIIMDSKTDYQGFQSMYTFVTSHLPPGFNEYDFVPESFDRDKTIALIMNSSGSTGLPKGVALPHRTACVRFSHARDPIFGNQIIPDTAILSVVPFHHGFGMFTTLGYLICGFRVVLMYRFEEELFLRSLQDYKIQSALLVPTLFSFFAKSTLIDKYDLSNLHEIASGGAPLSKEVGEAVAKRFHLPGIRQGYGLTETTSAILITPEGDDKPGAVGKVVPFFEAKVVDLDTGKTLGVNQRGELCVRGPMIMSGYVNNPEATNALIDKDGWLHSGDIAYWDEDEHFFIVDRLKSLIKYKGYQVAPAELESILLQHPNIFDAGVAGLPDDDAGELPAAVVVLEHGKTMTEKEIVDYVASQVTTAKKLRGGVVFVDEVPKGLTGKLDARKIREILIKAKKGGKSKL
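Inhibition of light generation by firefly luciferase from ATP and luciferin was profiled with concentration-response curves per sample, ATP held at 10 uM within the enzyme's linear range. Plates were read by luminescence after an 8-minute ambient incubation.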
p53ts 32C tox – p53ts cell cytotoxicity, permissive temperature | H1299-p53A138V at 32C, ATP luminescence viability, 24 h | Potency, µM (doses to about 46.1 µM), for the others: at the top dose activity change, negative = cytotoxicity, hits mostly cytotoxic | hit rate 0.93% among 130,000;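 further: potency means the concentration at half of the fitted maximal effect; 0% = DMSO and -100% = full killing by reference compound; nearly all actives have a fitted effect of over 55% in size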
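H1299-p53 A138V cells (temperature-sensitive p53) exposed 24 h to up to 46 uM compound at 32C, where p53 is wild-type in conformation. Viability read as ATP luminescence and normalised to DMSO and 100 uM tamoxifen. AC50 fitted with the Hill equation.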
Imprint erasure – induces erasure of genomic imprints in mouse ES cells. mouse ES Peg3-LacZ reporter, beta-gal luminescence, 40 h. Potency, µM (top dose mostly 60.7 µM), without a hit: top-dose activity change, positive = activation, actives largely listed as activators. hit rate 0.02% among 110,000; further: potency means the concentration at half of the fitted maximal effect
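Imprint erasure is scored as LacZ activity from the silenced maternal Peg3 allele in feeder-free female ES cells cultured 40 h with LIF. Luminescence is normalized to in-plate negative controls and fitted to the Hill equation.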
IkB signaling – IkB pathway inhibition in ABC-DLBCL cells. AID 445. hit rate 0.04% among 110,000. ABC-DLBCL IkBa-CBG/CBR dual luciferase ratio, 4 h; response scale: scaled: untreated 0%, proteasome inhibitor 100%. Potency, µM (top dose mostly 57.1 µM), inactives show top-dose IkBa stabilization activation; active means well fitted curve in the direction sought with a large enough effect in the signal ratio, not every such curve was filed as active; inconclusive means small, poorly fitted or top-dose-only effect, or a change in a side signal; the % refers to the signal ratio;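 further: potency means the concentration at half of the fitted maximal effect; the direction sought is a rising ratio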
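Curves were fitted separately to fusion (green), unfused (red) and ratio luminescence, then classed by r2, magnitude and activity. Cells: OCI-Ly3, 4 h compound plus doxycycline at 37C; 10 uM MG-132 defined full response.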
IMPase cell inh – cell-permeable inhibitors of inositol monophosphatase (IMPase); CHO-M1 cells, IP1 accumulation, HTRF TR-FRET ratio; inhibition (IP1 accumulation), % at 46.1 µM; 120,000 tested, under 10 active; active means well fitted curve in the direction sought with a large enough effect in the signal ratio, not every such curve was filed as active; inconclusive means small, poorly fitted or top-dose-only effect, or a change in a side signal; inactive means no such curve, though single readings can be large or run the other way; the % refers to the signal ratio;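 further: cells stimulated with carbachol in lithium chloride buffer; plate controls were DMSO basal wells for no effect and reference inhibitor wells for full effect; higher means more IMPase inhibition seen as more IP1 and lower FRET ratio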
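CHO-M1, 2000 cells/well, cultured 16–30 h; cpd up to 46 uM; carbachol (50 uM solution, stimulation buffer w/ 50 mM LiCl, pH 7.4), 30 min 37C; IP-One TR-FRET, 10 min RT; Ex 320/Em 665, 620; Hill-fit AC50.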
Active calls of the source: *; ? = inconclusive; . = no result shown; [ ] = remark or other dose. This is one part of a sample in which hits are shown more often than they occur. Unless noted, the call rests on the fitted dose curve; in most records, active means well fitted curve in the direction sought with a large enough effect; inconclusive means small, poorly fitted or top-dose-only effect, or another doubt; inactive means no such curve, though single readings can be large; an effect the other way counts as inactive or inconclusive.

SMILES	p53ts 39C kill	Luciferase inh	p53ts 32C tox	Imprint erasure	IkB signaling	IMPase cell inh
Cc1ccc(-c2ccc(OCC(=O)N3CCOCC3)cc2)cc1	-21%	13µM*	-30%	-14%	0%	1
CC(C)OCCCN1C(=O)c2[nH]nc(-c3ccccc3O)c2C1c1cccc(OCc2ccccc2)c1 (stereo unspecified)	?	.	?	-11%[10.9 µM]	?	.
O=S(=O)(c1ccccc1)c1nc(-c2cccs2)oc1SCc1ccccc1Cl	17%	.	7%	-13%[10.9 µM]	-1%	.
Cc1csc(NC(=O)c2sc3nc(-c4cccs4)ccc3c2N)n1	-8%	20µM*	-23%	-26%	?	?
O=C(CSc1nc(-c2ccc(F)cc2)cc(C(F)(F)F)n1)NCCc1ccccc1	23%	.	-4%	7%[10.9 µM]	-3%	?
CCc1cccc(NC(=O)Cn2c(=O)n(CCC(=O)NCc3ccccc3Cl)c(=O)c3sccc32)c1	13µM*	.	?	-5%[10.9 µM]	?	.
Cc1nn(Cc2ccc(Cl)cc2Cl)c(C)c1NC(=O)CCl	5.6µM*	.	18µM*	.	.	?
CCN1C(=O)[C@H]2[C@H]3[C@H](O)[C@H](O)C/C(=N/OC[C@@H](O)COCc4ccco4)[C@H]3CC[C@@H]2C1=O	6%[9.22 µM]	1%[11.4 µM]	0%[9.22 µM]	.	.	.
Cc1cc(C(=O)CSc2nc3ccccc3o2)c(C)n1C1CC1	-25%	-9%	2%	-25%	3%	5
CC(=O)Nc1cccc(N(C)S(C)(=O)=O)c1	7%	-1%	3%	-3%	-3%	?
O=C(Nc1cc(Cl)cc(Cl)c1)c1cc(S(=O)(=O)N2CCC3(CC2)OCCO3)ccc1F	?	.	-28%	-15%[10.9 µM]	?	.
CC(C)CCNC(=O)c1ccc2c(c1)nc1n2CCCCC1	3.2µM*	.	16µM*	-32%[10.9 µM]	?	.
COc1ccc(-c2cc(=O)c3c(O)cc(O)cc3o2)cc1	?	10µM*	?	-69%	?	-4
COc1ccc(C(=O)NC(=O)Nc2cc(C)ccn2)cc1	1.3µM*	0.5µM*	1.3µM*	-96%	12%	-2
CN(C)C1CCN(C(=O)c2ccc(-n3c(=O)c(=O)[nH]c4ccccc43)cc2)C1 (stereo unspecified)	5%	.	4%	.	.	.
Nc1ccc(-c2nc3ccccc3[nH]2)cc1	?	16µM*	10µM*	-86%	16%	3
Cn1cc(-c2nc3ccccc3[nH]2)c2ccccc21	-25%	13µM*	-23%	-35%	?	4
CN(C)c1ccc(-c2nc(NCCc3cnc[nH]3)c3ccccc3n2)cc1	5µM*	0.79µM*	5µM*	-25%	-8%[11.4 µM]	.
Cc1cc(C(=O)CN2CCCCC2)c(C)n1-c1ccc(F)cc1	-6%	.	.	.	.	-2
CCCCn1nc(NC(=O)c2cccc(Cl)c2)c2cc3ccccc3nc21	-12%	.	4%	-7%[10.9 µM]	?	.
CCN(CCCNC(=O)c1cc2c(=O)n(C)c3ccccc3c2s1)Cc1ccccc1	13µM*	.	1%	-7%[10.9 µM]	?	.
COc1cc(/C=C/C(=O)N2CCCCC2=O)cc(OC)c1OC	13µM*	.	13µM*	-27%	.	3
C=C1CC[C@H]2C(C)(C)[C@H](O)CC[C@]2(C)[C@@H]1COc1ccc2ccc(=O)oc2c1	.	1%[11.4 µM]	.	.	-2%[11.4 µM]	.
Cc1ccc(S(=O)(=O)NCCc2csc(-c3cccc(F)c3)n2)cc1	16µM*	.	7%	-21%[10.9 µM]	?	.
CC(=O)Nc1ccc2ccccc2c1	.	.	.	.	.	1
SMILES	p53ts 39C kill	Luciferase inh	p53ts 32C tox	Imprint erasure	IkB signaling	IMPase cell inh
O=C1C(Cl)=C(NCCCO)C(=O)c2ccccc21	.	.	.	.	.	21
CO[C@H]1COC(=O)C/C=C\[C@@H](C)COC(=O)[C@@H](C)NC(=O)C/C=C\[C@@H]1C	18%[9.22 µM]	0%[11.4 µM]	7%[9.22 µM]	.	.	.
CCOC(=O)Cc1csc(NC(=O)c2csc3c2CCCC3)n1	?	16µM*	-21%	-30%	?	-3
O=C(Nc1ncc(Cc2ccccc2)s1)c1cccs1	?	10µM*	?	.	?	4
Cc1cc(C)cc(Oc2coc3cc(OCC(=O)NC4CCCCC4)ccc3c2=O)c1	24%	.	4%	24%[10.9 µM]	3%	-3
Nc1ncn([C@@H]2O[C@@H](CO)[C@@H](O)[C@H]2O)c(=O)n1	.	0%	.	.	-11%	.
Cc1ccc(Cn2c(SCC(=O)NCc3ccccc3)nc3ccsc3c2=O)cc1	16µM*	.	0%	20%[10.9 µM]	-2%	.
COc1cccc(C(=O)Cn2c(=N)n(C)c3ccccc32)c1	5µM*	1.3µM*	3.2µM*	-83%	?	15
COc1cc(OC)cc(C(=O)Nc2nc3ccccc3[nH]2)c1	.	.	.	.	.	2
O=c1n(CC2CO2)c(=O)n(CC2CO2)c(=O)n1CC1CO1 (stereo unspecified)	16µM*	.	-6%[1.84 µM]	-23%	?	.
CNc1nc(N2CCc3ccccc32)ncc1F	?	16µM*	?	-78%	-7%	-7
c1ccc(CNc2nc3ccccc3[nH]2)cc1	?	13µM*	10µM*	-65%	-1%	-7
O=S(=O)(c1cccc2c(Cl)cccc12)N1CCCNCC1	16µM*	-4%	-3%	-16%	?	-6
C[C@@]1(CO)[C@H](O)CC[C@]2(C)[C@@H]1CC[C@H]1C[C@H]3C[C@]12CC[C@]3(O)COC(=O)CN	18%[9.22 µM]	3%[11.4 µM]	3%[9.22 µM]	8%[10.9 µM]	-1%[11.4 µM]	.
O=C(/C=C\Nc1ccccn1)c1ccccc1	?	3.2µM*	10µM*	-83%	?	-1
O=C(CNC(=O)c1ccco1)OCC(=O)c1ccc2c(c1)CCCC2	-4%	2µM*	-9%	-3%	1%	-3
Cc1c(N=Cc2nc3ccccc3n2C)c(=O)n(-c2ccccc2)n1C	6%	4µM*	5%	-6%	1%	5
CC[C@H](C)[C@H](N)C1=N[C@H](C(=O)N[C@@H](CC(C)C)C(=O)N[C@@H](CCC(=O)O)C(=O)N[C@@H](C(=O)N[C@H]2CCCCNC(=O)[C@@H](CC(N)=O)NC(=O)[C@@H](CC(=O)O)NC(=O)[C@@H](Cc3cnc[nH]3)NC(=O)[C@@H](Cc3ccccc3)NC(=O)[C@@H]([C@@H](C)CC)NC(=O)[C@@H](CCCN)NC2=O)[C@@H](C)CC)CS1	13%[20.6 µM]	3%[25.5 µM]	1%[20.6 µM]	-4%[16.8 µM]	1%[25.6 µM]	5[20.6 µM]
O=C1C(C=NCc2ccncc2)=C(O)c2ccccc21	.	.	.	.	.	-8
N#Cc1cccc(NC(=O)c2cc3c(s2)-c2ccc(Cl)cc2SC3)c1	10µM*	.	?	-10%[10.9 µM]	-2%	.
C#C[C@@]1(O)CC[C@@H]2[C@@H]3CCC4=CC(=O)CC[C@@H]4[C@H]3CC[C@]21C	.	2%[25.5 µM]	.	-19%[16.8 µM]	1%[25.6 µM]	2[20.6 µM]

High-throughput results (PubChem BioAssay)
